NIH3T3 tox – kills NIH 3T3 cells; NIH 3T3 viability, CellTiter-Glo ATP luminescence, 48-72 h; Potency, µM (titrated, usually from 96.7 µM), without a hit: at the highest dose activity change, negative = cytotoxicity, usual class: inhibitors; 94,000 tested, 4.3% active; AID 1345082; note: nearly all actives have a fitted effect of over 55% in size
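First NIH 3T3 cells are plated at 400 cells/well; next compound is pinned in; then plates incubate 48 or 72 hr at 37 °C; finally CellTiter-Glo is added and luminescence read after 10 min.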
FLuc inh – inhibitors of firefly (Photinus pyralis) luciferase | P08659 | purified P. pyralis luciferase, luminescence, biochemical | Potency, µM (titrated, usually from 115 µM), actives largely listed as inhibitors | 76,000 tested, 2.5% active; note: nearly all actives have a fitted effect of over 65% in size
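Cell-free enzyme assay, 10nM P. pyralis luciferase, luciferin and ATP each at 10uM. Inhibition profiled over a 6-point titration, read as luminescence.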
HEK293 tox – kills HEK 293 cells; 94,000 tested, 6.6% active; HEK 293 viability, ATP luminescence (CellTiter-Glo), 48-72 h; Potency, µM (top dose mostly 115 µM), for the others: top-dose activity change, negative = cytotoxicity, hits mostly inhibitors; note: nearly all actives have a fitted effect of over 60% in size
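Viability of HEK 293 cells, plated at 250 cells/well, was judged by cellular ATP after compound treatment for 48 or 72 hr. Luminescence was imaged 10 min after CellTiter-Glo addition at room temperature.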
NPR1 antag – antagonists of human natriuretic peptide receptor Npr1 | Potency, µM (highest dose often 46.3 µM), for inactives: top-dose activity change, negative = inhibition, most hits filed as inhibitors | HEK293 hNpr1 GloSensor cGMP, ANP-stimulated luminescence | 76,000 tested, 1.6% active | AID 1347048; calls by dose curve; note: nearly all actives have a fitted effect of over 60% in size
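Compound pre-incubated 30 min at room temperature on GloSensor-loaded HEK293 cells stably carrying hNpr1 and the pGS-40F cGMP biosensor. Stimulation uses hNppA at 0.1 nM final; luminescence is taken at baseline and 20 min post-agonist.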
GPT2 inh – inhibitors of human GPT2 alanine aminotransferase; Q8TD30; Recombinant GPT2, coupled pyruvate oxidase/HRP Amplex Red fluorescence; Potency, µM (highest dose often 57.7 µM), without a hit: at the highest dose activity change, negative = inhibition, hits mostly inhibitors; 100,000 tested, 0.25% active; note: nearly all actives have a fitted effect of over 60% in size
Target sequence (Q8TD30 whole entry, looked up): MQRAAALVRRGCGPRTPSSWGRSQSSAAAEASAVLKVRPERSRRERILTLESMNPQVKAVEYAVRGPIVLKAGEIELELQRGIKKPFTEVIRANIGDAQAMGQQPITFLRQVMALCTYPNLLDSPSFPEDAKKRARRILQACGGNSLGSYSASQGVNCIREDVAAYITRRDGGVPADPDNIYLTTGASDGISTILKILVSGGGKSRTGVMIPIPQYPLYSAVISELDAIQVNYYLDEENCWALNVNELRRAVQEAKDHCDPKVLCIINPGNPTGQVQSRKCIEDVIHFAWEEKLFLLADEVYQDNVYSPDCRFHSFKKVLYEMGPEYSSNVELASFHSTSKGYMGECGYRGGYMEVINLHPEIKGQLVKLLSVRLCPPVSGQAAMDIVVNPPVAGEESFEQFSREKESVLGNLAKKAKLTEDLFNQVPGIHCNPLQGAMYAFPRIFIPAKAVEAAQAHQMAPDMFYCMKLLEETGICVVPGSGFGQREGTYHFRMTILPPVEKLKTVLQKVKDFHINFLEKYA
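Recombinant GPT2 (10ng/uL) with 250uM a-KG and 2mM L-alanine, 30 min at room temperature, in HEPES pH 7.5 buffer. Pyruvate detected by pyruvate oxidase/HRP/Amplex Red fluorescence after 30 min in the dark; AOA (50uM) as positive control.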
* marks the source's active call; other numbers are inactive results; ! = repeats disagree; [ ] = remark or other dose. Shown are actives, neighbours in structure and some others; about 10% of the full set was active somewhere. Unless noted, calls come from the whole dose curve; as a rule, active = well fitted curve in the direction sought with a large enough effect; inconclusive = small, poorly fitted or top-dose-only effect, or another doubt; inactive = no such curve, though single readings can be large; an effect the other way counts as inactive or inconclusive. % is set by controls: 0 for no effect and ±100 for the full control effect; potency is the fitted concentration of half-maximal effect.

For COCCNc1ncc(-c2ccc(F)cc2)c2c1OCC2 the results were NIH3T3 tox inconclusive, FLuc inh 16µM*, HEK293 tox inconclusive, NPR1 antag 1%[70.6 µM] and GPT2 inh inactive.
For CNc1ccc(-c2noc([C@@H]3CCCN3Cc3cccc(OC)c3)n2)cn1 the results were NIH3T3 tox -22%[174 µM], FLuc inh inconclusive, HEK293 tox -24%[172 µM], NPR1 antag -2%[70.6 µM] and GPT2 inh -38%[88.5 µM].
For Nc1nc(C2CC(O)C2)cc(N2CCC(OCc3ccccn3)CC2)n1 (stereo not given) the results were NIH3T3 tox inconclusive, FLuc inh inactive, HEK293 tox 2%, NPR1 antag 2% and GPT2 inh -9%.
For O=C(NC1CCN(Cc2ccc(-c3ccsc3)cc2)C1)c1cccc(Cl)c1 (stereo not given) the results were NIH3T3 tox inconclusive, HEK293 tox 45µM* and GPT2 inh inactive.
`COc1cccc(CN2C(=O)OC3(CCN(Cc4c[nH]c5ccccc45)CC3)C2(C)c2cccnc2)c1` (stereo not given) gave NIH3T3 tox 32µM*, FLuc inh inactive, HEK293 tox inconclusive, NPR1 antag -1% and GPT2 inh -6%.
Screening COC1CCN(c2cc(-c3cccnc3)nc3c(C)noc23)CC1 returned NIH3T3 tox inconclusive, FLuc inh inactive, HEK293 tox -14%[172 µM], NPR1 antag 2%[70.6 µM] and GPT2 inh -14%[88.5 µM].
O=C(c1ccc(F)cc1)N1CCN(CCn2nc3n(c2=O)CCCC3)CC1 was read as NIH3T3 tox -25% and HEK293 tox -23%.
For O=C(NCCn1ccn2nc(-c3ccc(F)cc3)cc2c1=O)c1c(F)cccc1Cl the results were NIH3T3 tox inconclusive, FLuc inh inactive, HEK293 tox 32µM*, NPR1 antag 2% and GPT2 inh inactive.
`CSCCNC(=O)C1CCCN1c1nccc(Nc2ccc(C)cc2)n1` (stereo not given) gave NIH3T3 tox -7%, HEK293 tox 79µM* and GPT2 inh inactive.
Cc1ccc(Nc2ccnc(N3CCCC3C(=O)NCC3CC3)n2)cc1 (stereo not given) was read as NIH3T3 tox -8%, HEK293 tox 35µM* and GPT2 inh inactive.
O=C(c1ccc(-c2ccc(N3CCSCC3)nc2)cc1)N1CCCCC1 was read as NIH3T3 tox 35µM*, FLuc inh inconclusive, HEK293 tox inconclusive, NPR1 antag 10µM* and GPT2 inh inactive.
Screening CC(C)(C)NC(=O)Cn1ccn2nc(-c3ccccc3)c(CO)c2c1=O returned NIH3T3 tox inactive, FLuc inh inactive, HEK293 tox 0%, NPR1 antag 5% and GPT2 inh inactive.
O=C(NC1CCCN(c2cc(-c3ccccc3)[nH]n2)C1)c1ccc2[nH]ccc2c1 (stereo not given) was read as NIH3T3 tox inconclusive, FLuc inh 32µM*, HEK293 tox inconclusive, NPR1 antag -20% and GPT2 inh -21%.
CCOC(=O)CCCOc1cccn2c(=O)c(-c3cc(C)n(-c4cccc(C)c4)n3)c(C)nc12 was read as NIH3T3 tox -2%, FLuc inh inactive, HEK293 tox -12%, NPR1 antag -2% and GPT2 inh -11%.
O=C(c1ccccc1F)N1CCC2(CC1)CC(N1CCCCC1)CCO2 (stereo not given) was read as NIH3T3 tox -7%, HEK293 tox inactive and GPT2 inh inactive.
C[C@H](C(=O)N1CCCC1)C1CC[C@@]2(C)Cc3sc(NC(=O)C4CC4)nc3[C@@H](C)[C@@H]2[C@H]1O (stereo not given in full) was read as NIH3T3 tox -14%, FLuc inh inactive, HEK293 tox -19%, NPR1 antag 3% and GPT2 inh -6%.
CC(C)c1nc2c(c(-c3ccc(O)cc3)n1)CN(Cc1ccc(OC(F)(F)F)cc1)CC2 was read as NIH3T3 tox 22µM*, FLuc inh inactive, HEK293 tox 22µM*, NPR1 antag 0% and GPT2 inh inactive.
`CC1Oc2ccc(NC(=O)c3ccccc3Cl)cc2CN(Cc2ccc3c(c2)OCO3)C1=O` (stereo not given) gave NIH3T3 tox inconclusive, FLuc inh inactive, HEK293 tox inconclusive, NPR1 antag -24% and GPT2 inh inactive.
For COc1ccc(-n2cc(CN3CCC(CO)CC3)c(-c3cccc(F)c3)n2)cc1 the results were NIH3T3 tox 79µM*, FLuc inh inactive, HEK293 tox inconclusive, NPR1 antag 3% and GPT2 inh -22%.
For COc1ccccc1Nc1ccnc(N2CCC(NC(=O)c3ccccc3C)CC2)n1 the results were NIH3T3 tox inconclusive, HEK293 tox inconclusive and GPT2 inh inactive.
O=C1CCN(Cc2ccncc2)CCCC(C(=O)N2CCc3ccccc32)CCN1 (stereo not given) was read as NIH3T3 tox -17%, FLuc inh inactive, HEK293 tox -20%, NPR1 antag 4% and GPT2 inh inactive.
CN(CC1CCOCC1)C(=O)Nc1cccc(Br)c1 was read as NIH3T3 tox 2%, FLuc inh inactive, HEK293 tox -1%, NPR1 antag 1% and GPT2 inh inactive.
Screening CCn1cnnc1-c1nn(C)c2c1CN(C(=O)C(C)c1ccccc1)CC2 (stereo not given) returned NIH3T3 tox inactive, FLuc inh inactive, HEK293 tox inactive, NPR1 antag 6% and GPT2 inh inconclusive.
Screening COc1ccc(-c2cccc(C(=O)N3CCC(NC(=O)C(C)(C)C)CC3)c2)nn1 returned NIH3T3 tox -3% and HEK293 tox 2%.
For COc1ccc(Nc2ccnc(N3CCN(C(=O)c4ccc(F)cc4)CC3)n2)cc1 the results were NIH3T3 tox 13µM*, HEK293 tox 22µM* and GPT2 inh 0%.
CCCn1cc(-c2ccnc(NCc3cccc(C)c3)n2)c(C)n1 was read as NIH3T3 tox inconclusive, FLuc inh inactive, HEK293 tox inconclusive, NPR1 antag 8% and GPT2 inh inactive.
O=C(Cc1ccccc1F)N1CCN(c2cc(-c3ccc(Cl)cc3)[nH]n2)CC1 was read as NIH3T3 tox -14%, FLuc inh inactive, HEK293 tox -7%, NPR1 antag 0% and GPT2 inh inactive.
Cc1cc(-c2nc3ccncc3[nH]2)c(C)o1 was read as NIH3T3 tox inconclusive, FLuc inh 45µM*, HEK293 tox inconclusive, NPR1 antag 0%[70.6 µM] and GPT2 inh inconclusive.
CCOc1ccc(C(=O)NC2CCN(c3cc(-c4ccc(Cl)cc4)[nH]n3)C2)cc1 (stereo not given) was read as NIH3T3 tox inconclusive, FLuc inh inactive, HEK293 tox inconclusive, NPR1 antag -18% and GPT2 inh -29%.
